This passage reports outcome and AC50 results from PubChem BioAssay (EPA / NIEHS).

Inconclusive results are not listed. Active and inactive are the calls of the source. Rule for the calls, unless noted: active = hit-call score of the fitted dose curve at least 0.9, where 1 is the maximum; inconclusive = response in the unintended direction; inactive = score below 0.9.

Read-out in experiment [1]: glucuronosyltransferase (UGT1A1), UGT1A1 (gene 54658)
The experiment is described as follows: CLD_UGT1A1_48hr: CellzDirect (CLD) Gene Expression Assay for glucuronosyltransferase (UGT1A1) at 48 hours (AID 2283709).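 Note: actives increase expression relative to DMSO so potency refers to induction.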 In a few lines: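 Quantitative nuclease protection assay (chemiluminescent) for UGT1A1 mRNA at 48 h in human hepatocyte cultures from two donors, redosed daily with fresh solutions. Induction fitted relative to 0.2% DMSO; phase-contrast morphology annotated cytotoxicity.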

Experiment [2] can be described thus: STM_H9_OrnithineISnorm_perc: Stemina devTOX quickPredict H9 human embryonic stem cell (hESC)-based Assay for Ornithine (ORN) Metabolite Biomarker, Normalized (AID 2283712; active = hit-call score of the fitted dose curve at least 0.9, where 1 is the maximum; inactive = score below 0.9;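 note: ornithine released into spent medium during last day measured by mass spectrometry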). In outline:
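Metabolite endpoint from spent media of pluripotent H9 cells treated 72 h with daily re-feeding; ornithine measured by UPLC-HRMS against its 13C spike-in and referenced to the median 0.1% DMSO vehicle response.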

A short description of experiment [3]: Tanguay_ZF_120hpf_ActivityScore_legacy: (Legacy) Oregon State University Tanguay Lab 120 Hour Post-fertilization zebrafish Assay Score for Activity (AID 2283742).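 For AC50: dechorionated Tropical 5D wild-type zebrafish embryos held singly per well.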 In outline: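 Binary scoring of mortality and morphology by brightfield at 24 and 120 hpf, summarised into one activity score from 18 components relative to DMSO. Wild-type Tropical 5D zebrafish, chorion removed at 4 hpf, static exposure 6–120 hpf, 28 °C.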

Read-out in experiment [4]: organic anion transporter (SLCO1B1), SLCO1B1 (gene 10599)
The experiment is described as follows: CLD_SLCO1B1_48hr: CellzDirect (CLD) Gene Expression Assay for organic anion transporter (SLCO1B1) at 48 hours (AID 2283707). In outline: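 SLCO1B1 transcript quantified by qNPA with chemiluminescent readout after 48 h of once-daily chemical exposure. Cultured human primary hepatocytes came from two donors, with 0.2% DMSO vehicle; positive-direction fitting against DMSO, cytotoxicity flagged by morphology.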

Experiment [5] can be described thus: STM_H9_OrnCyssISnorm_ratio: Stemina devTOX quickPredict H9 human embryonic stem cell (hESC)-based Assay for Ornithine (ORN):Cystine (CYSS) Ratio (AID 2283714). In outline: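 Ratio of internal-standard-normalized ornithine to cystine, measured by UPLC-HRMS in spent media from the last 24 h. H9 cells kept pluripotent, dosed 72 h with daily media and compound renewal; DMSO 0.1% serves as baseline.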

Read-out in experiment [6]: xenobiotic metabolism (CYP1A2), CYP1A2 (gene 1544)
The experiment is described as follows: CLD_CYP1A2_48hr: CellzDirect (CLD) Gene Expression Assay for xenobiotic metabolism (CYP1A2) at 48 hours (AID 2283703). In outline: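 Cytotoxicity was flagged yes/no from morphology, while CYP1A2 transcript induction was detected by qNPA chemiluminescence after a 48-hour exposure. Human primary hepatocyte cultures from separate donors received fresh dosing solutions daily over two days, with 0.2% DMSO as vehicle and baseline.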

Broadly, the AC50 is the concentration giving half of the maximal activity seen. As to `Oc1ccc(C(c2ccc(O)cc2)C(Cl)(Cl)Cl)cc1`, the compound was called inactive in experiment [1]. Further, the values for the AC50 in experiment [2] and in experiment [3] were 0.00653 µM (active) and 30.8 µM (active), respectively.

`CCOC(=O)[C@H](C)Oc1ccc(Oc2nc3ccc(Cl)cc3o2)cc1`: the outcome in experiment [4] was inactive.

For `CCCOC(=O)NCCCN(C)C`, the compound was called inactive in experiment [4] and in experiment [3].

Turning to `S=C([S-])NCCNC(=S)[S-].[Mn+2]`, in experiment [2], the half-maximal activity concentration (AC50) is 88.1 µM (active). In addition, the result in experiment [5] and in experiment [3] was inactive.

On to `COC(=O)c1ccccc1S(=O)(=O)NC(=O)Nc1nc(OC(F)F)cc(OC(F)F)n1`, for which, in experiment [4], the outcome was inactive.

Take `CCCCOC(=O)[C@@H](C)Oc1ccc(Oc2ccc(C(F)(F)F)cn2)cc1`: the result in experiment [4] and in experiment [3] was inactive. In addition, the values for the concentration at half-maximal activity (AC50) in experiment [2] and in experiment [5] were 80.7 µM (active) and 52.8 µM (active), respectively.

Regarding `COc1c(Cl)ccc(Cl)c1C(=O)O`, the compound was called inactive in experiment [4] and in experiment [3].

`C#CCOC(=O)[C@@H](C)Oc1ccc(Oc2ncc(Cl)cc2F)cc1`: the compound was classed as inactive in experiment [4] and in experiment [3]. The concentration at half-maximal activity (AC50) in experiment [2] is 65.5 µM (active); in experiment [5], 86.9 µM (active).

As to `CCSC(=O)N(CC(C)C)CC(C)C`, the call in experiment [4], in experiment [2], in experiment [5] and in experiment [3] was inactive.

On to `COCCO`, for which the result in experiment [4] and in experiment [3] was inactive.

`CCC(C)OC(=O)N1CCCCC1CCO` (stereo not drawn): the outcome in experiment [4] and in experiment [3] was inactive.

For `CCNc1nc(N)nc(Cl)n1`, the outcome in experiment [4], in experiment [2], in experiment [5] and in experiment [3] was inactive.

Turning to `COC(=O)c1ccccc1C(=O)O`, the result in experiment [6], in experiment [5] and in experiment [3] was inactive. In experiment [2], the AC50 was 0.00297 µM (active).

As to `CCCOC(=O)c1ccc(C(=O)OCCC)nc1`, in experiment [4], the compound was called inactive. Further, in experiment [3], the AC50 is 3.83 µM (active).

As to `CCOC(=O)NCCOc1ccc(Oc2ccccc2)cc1`, the compound was classed as inactive in experiment [4] and in experiment [3].

In the case of `CN(C)C(=O)Nc1ccc(Cl)c(Cl)c1`, the result in experiment [2] and in experiment [3] was inactive. Further, in experiment [5], the half-maximal activity concentration (AC50) is 82.4 µM (active).
